Test systems include T-47D breast; BT-549 breast; MDA-MB-435 melanoma; SW-620 colon; MCF7 breast; HCT-116 colon; KM12 colon; HCC-2998 colon.
Common to all, as to assay: NCI-60 one-dose screen, 48 h (100 = growth as untreated, 0 = no growth, -100 = all killed)
Conditions in all cases: 10 µM unless noted

Compounds without any hit were thinned out: in the full panel of roughly 83,000, 20% have a hit.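 The test compound was applied at a single concentration to cells in 96-well plates for 48 hours, and percent growth was recorded.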 Unmarked numbers belong to inactive results. Activity calls are given as the source filed them. Rule for the calls: active = growth percent below 10; inactive = the rest.

For the molecule `CCCCN1c2nc3ccccc3cc2Sc2cc3ccccc3nc21`, the growth in the experiment on T-47D breast is 13.7%; in the experiment on BT-549 breast it was 97.1%; in the experiment with MDA-MB-435 melanoma it was 151%; with SW-620 colon, 94.4%; in the experiment on MCF7 breast it was 7.26% (active); in the experiment on HCT-116 colon it was 95.1%. Moreover, the growth with KM12 colon is 68.3%.
As for `O=C1/C(=C/c2ccc(F)cc2)Cc2ccccc21`, the growth in the experiment with T-47D breast is 103%; in the experiment with BT-549 breast, 89.6%; in the experiment with MDA-MB-435 melanoma, 107%; with SW-620 colon, 104%; in the experiment on MCF7 breast, 27.3%; in the experiment on HCT-116 colon it was 87.9%. Moreover, the growth with KM12 colon is 106%.
Turning to `O=C(Nc1ccccc1OC(=O)c1ccccc1)c1ccccc1`, the growth with T-47D breast is 67%; in the experiment on BT-549 breast, 72.7%; in the experiment on MDA-MB-435 melanoma, 104%; in the experiment with SW-620 colon it was 23.6%; with MCF7 breast, 27.2%; in the experiment on HCT-116 colon, 9.26% (active). The growth in the experiment with KM12 colon is 25.7%.
Regarding `N/C(=N\C(N)=N\c1nc2ccccc2s1)c1ccnc(Cl)c1`, the growth in the experiment on T-47D breast was 60.8%; in the experiment on BT-549 breast, 38%; in the experiment with MDA-MB-435 melanoma, -34.9% (active); in the experiment with SW-620 colon, 16.8%; with MCF7 breast it was 31.5%; in the experiment with HCT-116 colon, 31.7%. Besides, the growth with KM12 colon was 32%.
`Clc1ccc2nc(CI)c(CI)nc2c1`: the growth with T-47D breast is 85.3%; with BT-549 breast, 73.1%; in the experiment with MDA-MB-435 melanoma it was 23.8%; with MCF7 breast, 22.4%; in the experiment on HCT-116 colon, 11%; in the experiment with HCC-2998 colon, 100%. Also, the growth with KM12 colon is 101%.
Take `Cc1cc2c(cc1C)[n+](Cc1ccc3ccccc3c1)cn2Cc1ccc2ccccc2c1`: the growth is -56.4% (active) with T-47D breast; -86.9% (active) in the experiment with BT-549 breast; -82.8% (active) in the experiment with MDA-MB-435 melanoma; -67.7% (active) with MCF7 breast; -96.4% (active) in the experiment with HCT-116 colon; -69.6% (active) in the experiment on HCC-2998 colon. Besides, the growth in the experiment with KM12 colon is -85.3% (active).
As to `O=C(NCCNC(=O)Oc1cccc2ccccc12)Oc1cccc2ccccc12`, the growth with T-47D breast was 71.7%; with BT-549 breast, 105%; in the experiment on MDA-MB-435 melanoma, 114%; with SW-620 colon, 102%; in the experiment on MCF7 breast it was 84.4%; with HCT-116 colon, 99.7%. Moreover, the growth in the experiment with KM12 colon was 104%.
As for `CCN(CC)c1ccc(/C=C/C(=O)c2cccc(NS(C)(=O)=O)c2)cc1`, the growth in the experiment with T-47D breast is 44.3%; in the experiment on BT-549 breast, 58.3%; in the experiment on MDA-MB-435 melanoma, 22.7%; in the experiment on MCF7 breast it was 22.8%; with HCT-116 colon, 25.8%; with HCC-2998 colon, 23.2%. In the experiment with KM12 colon, the growth was 17.1%.
For the molecule `O=C(Nc1ccc2c(c1)C(=O)c1ccccc1-2)c1ccccc1`, the growth is 73.2% with T-47D breast; 104% in the experiment with BT-549 breast; 101% in the experiment on MDA-MB-435 melanoma; 55.4% in the experiment on SW-620 colon; 48% with MCF7 breast; -20.7% (active) with HCT-116 colon. The growth in the experiment with KM12 colon is 87.3%.
`N#Cc1c(-c2ccc(F)cc2)n2c(nc1=O)SC(=O)C2=O`: the growth in the experiment on T-47D breast was 114%; with BT-549 breast, 99.1%; in the experiment with MDA-MB-435 melanoma, 96.5%; in the experiment with MCF7 breast it was 89.4%; in the experiment on HCT-116 colon it was 102%; in the experiment with HCC-2998 colon, 102%. The growth with KM12 colon was 104%.
As to `COc1ccc(-c2c3c(N)nc(-c4ccncc4)nc3nc3c2c(C)nn3-c2ccccc2)cc1`, the growth in the experiment with T-47D breast was 75.2%; in the experiment on BT-549 breast it was 87.1%; with MDA-MB-435 melanoma, 54%; in the experiment with MCF7 breast it was 47.7%; with HCT-116 colon, 15.6%; in the experiment on HCC-2998 colon it was 102%. Also, the growth in the experiment with KM12 colon was 62.9%.
Take `C/C=C(/C(=C/C)c1ccc(O)cc1)c1ccc(O)cc1`: the growth with T-47D breast was 53.5%; with BT-549 breast, 40.7%; with MDA-MB-435 melanoma, -40.2% (active); in the experiment with MCF7 breast, 20.6%; with HCT-116 colon, 27%; in the experiment on HCC-2998 colon it was 61.7%. Also, the growth in the experiment on KM12 colon is 20.3%.
`COC(=O)C1=CCC(n2cnc3c(N)ncnc32)O1` (stereo not given): the growth with T-47D breast was 102%; in the experiment with BT-549 breast, 114%; with MDA-MB-435 melanoma, 102%; in the experiment on MCF7 breast it was 120%; with HCT-116 colon, 98.6%; with HCC-2998 colon it was 106%. For the same molecule, the growth in the experiment with KM12 colon is 100%.
With `COc1ccc2c(c1)c(CC(=O)[Se]C)c(C)n2C(=O)c1ccc(Cl)cc1`, the growth with T-47D breast was 80.6%; with BT-549 breast, -80.8% (active); with MDA-MB-435 melanoma, -20% (active); in the experiment on MCF7 breast it was 16%; in the experiment on HCT-116 colon, 0.342% (active); with HCC-2998 colon it was 68.8%. The growth with KM12 colon was 61.6%.
For the molecule `Cc1cc(=O)oc2cc(OCCn3c(C)nn(-c4ccc(Cl)cc4)c3=O)ccc12`, the growth with T-47D breast is 47.4%; with BT-549 breast, 56.7%; in the experiment on MDA-MB-435 melanoma, -38.6% (active); in the experiment with MCF7 breast it was 15.8%; in the experiment on HCT-116 colon, 15.1%; in the experiment on HCC-2998 colon it was 46.7%. Further, the growth with KM12 colon is 31.4%.
For `CCN(CC)CCNCC(=O)Oc1ccc(/C=C/C(=O)CC(=O)/C=C/c2ccc(OC(=O)CNCCN(CC)CC)c(OC)c2)cc1OC`, the growth with T-47D breast was 26.6%; with BT-549 breast, -49.4% (active); with MDA-MB-435 melanoma it was -30% (active); in the experiment on MCF7 breast, 11.6%; in the experiment with HCT-116 colon, -9.15% (active); with HCC-2998 colon, -24.9% (active). Also, in the experiment on KM12 colon, the growth is -19.5% (active).
Turning to `Cc1ncc(C(=O)Nc2ccc(CN3CCN(C)CC3)c(C(F)(F)F)c2)cc1C#Cc1cncc2ncccc12`, the growth with T-47D breast was 83.7%; in the experiment with BT-549 breast, 85.4%; in the experiment on MDA-MB-435 melanoma, 36.9%; with SW-620 colon it was 59.6%; in the experiment on MCF7 breast, 71.9%; with HCT-116 colon, 42.2%. For the same molecule, in the experiment on KM12 colon, the growth was 13.6%.
For the molecule `COc1cnc2c(c1)C(=O)c1c-2n(CCCN2CCNCC2)c(=O)c2cc(F)ccc12`, the growth is 9.02% (active) with T-47D breast; 4.74% (active) in the experiment with BT-549 breast; -41.3% (active) in the experiment with MDA-MB-435 melanoma; 11.7% in the experiment on MCF7 breast; -82.5% (active) in the experiment on HCT-116 colon; 2.69% (active) in the experiment with HCC-2998 colon. Further, the growth in the experiment with KM12 colon is -13.1% (active).
For the molecule `C[C@]12CC[C@H](O)CC1=CC[C@@H]1[C@@H]2CC[C@]2(C)C(c3cccnc3)=CC[C@@H]12`, the growth in the experiment on T-47D breast is 55.6%; with BT-549 breast, 59.5%; with MDA-MB-435 melanoma, 19.8%; in the experiment with MCF7 breast, 61.4%; in the experiment on HCT-116 colon, 58.7%; in the experiment on HCC-2998 colon, 74.6%. Moreover, the growth in the experiment on KM12 colon was 52.8%.
Take `CCOC(=O)OCC(=O)[C@@]1(O)CC[C@H]2[C@@H]3CCC4=CC(=O)CC[C@]4(C)[C@H]3[C@@H](O)C[C@@]21C`: the growth with T-47D breast is 91.4%; with BT-549 breast it was 101%; with MDA-MB-435 melanoma, 111%; in the experiment with SW-620 colon it was 98.3%; in the experiment with MCF7 breast, 94.9%; with HCT-116 colon, 98.3%. Further, the growth with KM12 colon was 106%.
With `O=C(Oc1ccccc1)C(Br)C(Br)c1ccccc1` (stereo not given), the growth was 94% with T-47D breast; 99.9% in the experiment with BT-549 breast; 94.5% with MDA-MB-435 melanoma; -77% (active) in the experiment on SW-620 colon; 49.5% with MCF7 breast; 61.2% in the experiment with HCT-116 colon. The growth with KM12 colon is 71.9%.
On to `c1ccc(CN=C(NCc2ccccc2)NCc2ccccc2)cc1`, for which the growth is 26.3% with T-47D breast; 82.2% in the experiment on BT-549 breast; 66.9% in the experiment with MDA-MB-435 melanoma; 77.3% with SW-620 colon; 36.5% with MCF7 breast; 46.4% in the experiment with HCT-116 colon. In the experiment with KM12 colon, the growth was 62.6%.
On to `C[C@]12CCC(=O)C=C1CC[C@H]1[C@@H]3C[C@@H](O)[C@](O)(C(=O)CO)[C@@]3(C)C[C@H](O)[C@@]12F`, for which the growth in the experiment on T-47D breast is 103%; in the experiment with BT-549 breast it was 99.4%; with MDA-MB-435 melanoma it was 99.7%; in the experiment on SW-620 colon, 95.5%; in the experiment on MCF7 breast it was 86.1%; with HCT-116 colon, 90.6%. Also, the growth with KM12 colon is 102%.
Take `OC(c1cc(-c2cccc(Cl)c2)nc2ccccc12)C1CCCCN1` (stereo not given): the growth with T-47D breast is -71.6% (active); in the experiment with BT-549 breast it was 67%; in the experiment with MDA-MB-435 melanoma, -56.9% (active); in the experiment on SW-620 colon it was -66.6% (active); with MCF7 breast it was -86.9% (active); with HCT-116 colon it was -89.8% (active). Moreover, the growth with KM12 colon is -88.1% (active).
Regarding `CC(=O)N1N=C(c2ccc(Nc3nc(NCCO)nc(NCCO)n3)cc2)CC1c1ccc(Cl)cc1` (stereo not given), the growth with T-47D breast is 66.2%; with BT-549 breast, 87.9%; with MDA-MB-435 melanoma it was 101%; in the experiment on MCF7 breast, 90.5%; with HCT-116 colon it was 83.4%; in the experiment with HCC-2998 colon, 102%. In the experiment with KM12 colon, the growth is 100%.
